Laboratory results: PubChem BioAssay AID1159580 (chemical genetic matrix, 2015)
Among all 5,500 compounds or so, about 2,000 (36%) were called active. Another 18% or so got no clear call; they are omitted. Rule as the data show it: active = normalized growth mostly below about 0.91 (no sharp cut-off); inconclusive = no clear call, values can overlap the other calls; inactive = mostly above about 0.92. Some of the results follow.

Assay: chemical genetic growth profiling, strain panel (AID 1159580);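 also: tested at 20 µM; growth read once vehicle control cultures reached saturation at 30 °C; 1 = growth at the plate median or of vehicle wells; lower values mean less growth of the strain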
Conditions: growth OD

Measured: normalized growth

CN1CC(CO)=C[C@@H]2c3cccc4[nH]cc(c34)C[C@H]21
inactive: S. cerevisiae deletion strains, locus YAL013W, strain DEP1, active compounds read low 0.994 | S. cerevisiae deletion strains, locus YBR021W, strain FUR4, active compounds read low 1.02 | S. cerevisiae deletion strains, locus YBR229C, strain ROT2, active compounds read low 0.967 | S. cerevisiae deletion strains, locus YCL029C, strain bik1, active compounds read low 1.01 | S. cerevisiae deletion strains, locus YDL035C, strain GPR1, active compounds read low 0.99 | S. cerevisiae deletion strains, locus YDL074C, strain BRE1, active compounds read low 0.957 | S. cerevisiae deletion strains, locus YDL101C, strain DUN1, active compounds read low 0.97 | S. cerevisiae deletion strains, locus YDL134C, strain PPH21, active compounds read low 0.998 | S. cerevisiae deletion strains, locus YDL185W, strain tfp1, active compounds read low 0.982 | S. cerevisiae deletion strains, locus YDL192W, strain arf1, active compounds read low 1.01 | S. cerevisiae deletion strains, locus YDR101C, strain arx1, active compounds read low 1.01 | S. cerevisiae deletion strains, locus YDR150W, strain NUM1, active compounds read low 0.991 | S. cerevisiae deletion strains, locus YDR162C, strain NBP2, active compounds read low 0.964 | S. cerevisiae deletion strains, locus YDR318W, strain mcm21, active compounds read low 1.02 | S. cerevisiae deletion strains, locus YDR388W, active compounds read low 1.01 | S. cerevisiae deletion strains, locus YDR502C, strain sam2, active compounds read low 0.993 | S. cerevisiae deletion strains, locus YEL061C, strain CIN8, active compounds read low 0.995 | S. cerevisiae deletion strains, locus YER110C, active compounds read low 1.01 | S. cerevisiae deletion strains, locus YER155C, strain BEM2, active compounds read low 1.01 | S. cerevisiae deletion strains, locus YER167W, strain BCK2, active compounds read low 1.01 | S. cerevisiae deletion strains, locus YGL078C, strain dbp3, active compounds read low 0.997 | S. cerevisiae deletion strains, locus YGL086W, strain mad1, active compounds read low 1.01 | S. cerevisiae deletion strains, locus YGL248W, strain PDE1, active compounds read low 0.988 | S. cerevisiae deletion strains, locus YGR078C, strain PAC10, active compounds read low 0.977 | S. cerevisiae deletion strains, locus YGR135W, strain pre9, active compounds read low 0.985 | S. cerevisiae deletion strains, locus YGR229C, strain SMI1, active compounds read low 0.992 | S. cerevisiae deletion strains, locus YGR252W, strain gcn5, active compounds read low 1.05 | S. cerevisiae deletion strains, locus YHR030C, strain SLT2, active compounds read low 1.01 | S. cerevisiae deletion strains, locus YHR079C, strain IRE1 (second series), active compounds read low 1.01 | S. cerevisiae deletion strains, locus YHR094C, strain hxt1, active compounds read low 1.01 | S. cerevisiae deletion strains, locus YHR129C, strain ARP1, active compounds read low 1.01 | S. cerevisiae deletion strains, locus YHR200W, strain rpn10, active compounds read low 1.01 | S. cerevisiae deletion strains, locus YIL066C, strain RNR3, active compounds read low 0.983 | S. cerevisiae deletion strains, locus YIL073C, strain SPO22, active compounds read low 1.05 | S. cerevisiae deletion strains, locus YIL125W, strain kgd1, active compounds read low 0.996 | S. cerevisiae deletion strains, locus YIR030C, strain dcg1, active compounds read low 1 | S. cerevisiae deletion strains, locus YJL095W, strain BCK1, active compounds read low 0.995 | S. cerevisiae deletion strains, locus YJL134W, strain LCB3, active compounds read low 0.989 | S. cerevisiae deletion strains, locus YJL168C, strain set2, active compounds read low 0.998 | S. cerevisiae deletion strains, locus YJL187C, strain SWE1 (second series), active compounds read low 0.975 | S. cerevisiae deletion strains, locus YJR043C, strain POL32, active compounds read low 1.03 | S. cerevisiae deletion strains, locus YJR075W, strain HOC1, active compounds read low 0.945 | S. cerevisiae deletion strains, locus YKL009W, strain mrt4, active compounds read low 1.01 | S. cerevisiae deletion strains, locus YKL068W, active compounds read low 0.999 | S. cerevisiae deletion strains, locus YKL085W, strain MDH1 (second series), active compounds read low 1.02 | S. cerevisiae deletion strains, locus YKL085W, strain MDH1, active compounds read low 1.02 | S. cerevisiae deletion strains, locus YKL190W, strain CNB1, active compounds read low 0.994 | S. cerevisiae deletion strains, locus YKR001C, strain vps1, active compounds read low 1.02 | S. cerevisiae deletion strains, locus YLR039C, strain RIC1, active compounds read low 0.954 | S. cerevisiae deletion strains, locus YLR058C, strain SHM2, active compounds read low 0.982 | S. cerevisiae deletion strains, locus YLR102C, strain apc9, active compounds read low 1 | S. cerevisiae deletion strains, locus YLR262C, strain YPT6, active compounds read low 0.957 | S. cerevisiae deletion strains, locus YLR268W, strain sec22, active compounds read low 0.975 | S. cerevisiae deletion strains, locus YLR330W, strain CHS5, active compounds read low 1 | S. cerevisiae deletion strains, locus YLR342W, strain FKS1 (second series), active compounds read low 1.03 | S. cerevisiae deletion strains, locus YLR371W, strain rom2, active compounds read low 1.01 | S. cerevisiae deletion strains, locus YLR418C, strain cdc73, active compounds read low 0.966 | S. cerevisiae deletion strains, locus YML016C, strain PPZ1, active compounds read low 1 | S. cerevisiae deletion strains, locus YML032C, strain rad52, active compounds read low 1.01 | S. cerevisiae deletion strains, locus YML124C, strain tub3, active compounds read low 1.01 | S. cerevisiae deletion strains, locus YMR078C, strain ctf18, active compounds read low 1.01 | S. cerevisiae deletion strains, locus YMR223W, strain ubp8, active compounds read low 1.02 | S. cerevisiae deletion strains, locus YMR263W, strain SAP30, active compounds read low 0.955 | S. cerevisiae deletion strains, locus YMR307W, strain GAS1, active compounds read low 1.06 | S. cerevisiae deletion strains, locus YNL067W, strain RPL9B, active compounds read low 0.987 | S. cerevisiae deletion strains, locus YNL128W, strain TEP1, active compounds read low 0.939 | S. cerevisiae deletion strains, locus YNL153C, strain GIM3, active compounds read low 0.975 | S. cerevisiae deletion strains, locus YNL233W, strain BNI4, active compounds read low 0.99 | S. cerevisiae deletion strains, locus YNL250W, strain rad50, active compounds read low 0.988 | S. cerevisiae deletion strains, locus YNL271C, strain bni1, active compounds read low 1.01 | S. cerevisiae deletion strains, locus YNL298W, strain CLA4, active compounds read low 1.01 | S. cerevisiae deletion strains, locus YNL307C, strain MCK1, active compounds read low 1.02 | S. cerevisiae deletion strains, locus YNL322C, strain KRE1, active compounds read low 0.982 | S. cerevisiae deletion strains, locus YNR052C, strain pop2, active compounds read low 1.01 | S. cerevisiae deletion strains, locus YOL006C, strain TOP1, active compounds read low 0.983 | S. cerevisiae deletion strains, locus YOL012C, strain htz1 1.85 | S. cerevisiae deletion strains, locus YOL147C, strain pex11, active compounds read low 1.01 | S. cerevisiae deletion strains, locus YOR061W, strain CKA2, active compounds read low 0.963 | S. cerevisiae deletion strains, locus YOR069W, strain VPS5, active compounds read low 1 | S. cerevisiae deletion strains, locus YOR136W, strain idh2, active compounds read low 1.01 | S. cerevisiae deletion strains, locus YOR144C, strain elg1, active compounds read low 1.01 | S. cerevisiae deletion strains, locus YOR184W, strain ser1, active compounds read low 1.02 | S. cerevisiae deletion strains, locus YOR316C, strain cot1, active compounds read low 1 | S. cerevisiae deletion strains, locus YPL055C, strain LGE1, active compounds read low 0.938 | S. cerevisiae deletion strains, locus YPL241C, strain CIN2, active compounds read low 0.997 | S. cerevisiae deletion strains, locus YPR119W, strain clb2, active compounds read low 1.01 | S. cerevisiae deletion strains, locus YPR141C, strain kar3, active compounds read low 0.998 | S. cerevisiae deletion strains, locus YPR163C, strain tif3, active compounds read low 1.01 | S. cerevisiae deletion strains, locus YPR167C, strain met16, active compounds read low 0.996 | S. cerevisiae deletion strains, strain wtn01, active compounds read low 0.995 | S. cerevisiae strains, strain wild type, active compounds read low 0.99
